High-throughput results as filed in PubChem.
This is a sample that favours compounds with a hit; in the whole collection about 3.3% have one here.
PI5P4Ka inh = inhibitors of human PI5P4K alpha; P48426; PI5P4Kalpha enzyme, ADP-Glo luminescence, 60 min; stronger effect = lower value; max response, %; actives 1.2% (n = 330,000); active = max response of -50% or lower; inconclusive = between -30% and -50%; inactive = -30% or higher; note: value at the top dose of about 77 µM
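ADP-Glo luminescence end-point after a 60 min room-temperature kinase reaction. PI5P4Kalpha and substrate in HEPES pH 7.4 buffer with EGTA, 0.1% CHAPS and 5% DMSO; ATP at 5 microM final.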
D3 ag = D3 dopamine receptor (human) agonism | actives 0.58% (n = 410,000) | max activation, % | D3R DiscoveRx beta-arrestin cells, luminescence, 90 min; in the data active = max activation above about 30%
Target sequence (P35462 whole entry, looked up): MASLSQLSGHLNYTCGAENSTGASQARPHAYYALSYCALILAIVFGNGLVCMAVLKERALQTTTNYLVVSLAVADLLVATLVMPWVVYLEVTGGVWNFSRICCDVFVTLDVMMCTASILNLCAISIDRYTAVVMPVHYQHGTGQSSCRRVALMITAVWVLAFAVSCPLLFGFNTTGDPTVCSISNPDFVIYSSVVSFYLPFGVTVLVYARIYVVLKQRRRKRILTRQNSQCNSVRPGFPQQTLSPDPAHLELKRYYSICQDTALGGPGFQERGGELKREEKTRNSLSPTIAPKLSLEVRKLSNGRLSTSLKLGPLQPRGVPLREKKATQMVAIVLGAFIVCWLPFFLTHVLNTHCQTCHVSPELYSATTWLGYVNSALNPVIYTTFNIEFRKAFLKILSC
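Cells at 1500/well, incubated overnight, then treated with pinned compounds (dopamine as control) for 90 min at 37 degrees C. DiscoveRx reagent added for 30 - 60 minutes at room temperature; luminescence read.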
PI4K2A block = inhibitors of human PI4K2A; Q9BTU6; purified PI4K2A, ADP-Glo luminescence, 1 h; stronger effect = lower value; activity change, negative = inhibition, % at 76.9 µM; actives 0.13% (n = 420,000); AID 1346378; in the data active = activity change below about -50%; inconclusive = mostly about -30% to -49%
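PI4K2A activity was measured by ADP-Glo luminescence: enzyme (4 ug/mL stock) and phosphatidylinositol (1.2 mM stock) in Tris pH 7.5/MgCl2/EGTA/Triton X-100 buffer were reacted with ATP (300 microM stock) for one hour at ambient temperature.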
D3 antag = antagonists of human D3 dopamine receptor. P35462. D3R cells, DiscoveRx beta-arrestin luminescence, antagonist mode; stronger effect = lower value. max response, negative = inhibition, %. actives 2.5% (n = 360,000); in the data active = max response below about -50%; inconclusive = no clear call, values can overlap the other calls
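Cells expressing the human receptor were seeded at 1500 cells/well, incubated overnight at 37 degrees C in 5% CO2, then exposed to library compounds with dopamine controls for 90 minutes at 37 degrees C before luminescent detection.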
LDHA block = LDHA (human) enzyme inhibition. purified LDHA, NADH/diaphorase-resazurin fluorescence; stronger effect = lower value. actives 0.15% (n = 480,000). activity change, % (values are at about 110 or 230 µM); in the data active = activity change below about -30%; inconclusive = mostly about -25% to -30%
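Enzyme activity of human lactate dehydrogenase 5 (2 nM; 0.06 mM NADH, 0.2 mM pyruvate, 5 min, RT) is measured via a resazurin/diaphorase fluorescence readout of residual NADH.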
A number is an active result; i = inactive; ? = inconclusive; nt = no result given; ! = not active in a repeat.

SMILES	PI5P4Ka inh	D3 ag	PI4K2A block	D3 antag	LDHA block
COc1cc(NC(C)CCCN)c2ncccc2c1 (configuration not stated)	i	i	?	-68.5	i
O=C(O)c1cccc(Cn2c(Cl)c(/C=N/Nc3ccccc3)sc2=O)c1	-64	i	i	i	i
Cc1ccc(OCCCN2CCCC2)c(C)c1	i	i	i	-52	i
O=C(CSc1nc2cc([N+](=O)[O-])ccc2o1)Nc1ccc(F)cc1	nt	nt	nt	nt	i
O=C(O)CN1C(=O)/C(=C/c2ccc(-c3cccc(Cl)c3)o2)SC1=S	nt	nt	nt	nt	-62.6
Cc1nc(-c2ccc(Cl)cc2)sc1C1(C)CC(c2ccc([N+](=O)[O-])cc2)=NO1 (configuration not stated)	i	50.6	i	i	i
Oc1ccc(NCc2ccccc2F)c2cccnc12	nt	nt	nt	nt	i
Cc1sc2ncnc(N3CCN(CCOc4ccc(Cl)cc4)CC3)c2c1C	nt	39	i	i	i
CC1=NN(c2nc(N)nc(/C(C#N)=C/c3ccc([N+](=O)[O-])o3)n2)C(C)(C)C1	?	i	i	-61	i
CCN(C(=O)CSc1nnc2ccccn12)c1c(N)n(Cc2ccccc2)c(=O)[nH]c1=O	i	30.5	i	i	i
COC(=O)COc1ccc2c(=O)c(-c3ccccc3)c(C)oc2c1	nt	nt	nt	nt	i
Nc1c(C(=O)NCc2ccco2)c2nc3ccccc3nc2n1CCc1ccc(F)cc1	?	i	?	-63	i
C/C(=N\NC(=O)C1CCCN(S(=O)(=O)c2ccccc2)C1)c1ccccn1 (configuration not stated)	i	i	i	-90.1	i
S=C(NCc1cccnc1)Nc1ccc(Br)cc1	nt	nt	nt	nt	i
Cc1ccc(S(=O)(=O)Nc2cccc3cccnc23)c([N+](=O)[O-])c1	i	i	i	-56.3	i
Clc1ccccc1-c1ccc(CN2CCN(c3ccccc3)CC2)o1	i	i	i	-67	i
CCCCCCCCCCC(=O)Nc1cccc(C)c1C	nt	nt	nt	nt	i
Cc1nc2cc(-c3ccccc3)sc2c(=O)n1N	-71.7	i	-80.3	i	i
N=C1C(c2nc(-c3ccc(Cl)cc3)cs2)=C(O)CN1NC(=O)c1ccc2c(c1)OCO2	nt	nt	nt	nt	i
Cc1cc(NC(=O)C(C)Oc2ccc3ccc(=O)oc3c2)no1 (configuration not stated)	nt	nt	nt	nt	i
CCNC(=O)C1(C)CCN(C(=O)c2ccc3c(c2)CCO3)C1 (configuration not stated)	i	i	i	-50.8	i
COc1ccc(NC(=O)c2cccc3ccccc23)c2cccnc12	nt	nt	nt	nt	i
CC(SCc1ccc(Br)cc1)C(=O)O (configuration not stated)	nt	nt	nt	nt	i
CN1C(=O)/C(=C/c2ccc(-c3ccccc3[N+](=O)[O-])o2)SC1=Nc1ccc(Cl)c(C(=O)O)c1	-60.4	i	i	i	i
Cc1cc(C)nc(Sc2ccc(N)cc2)n1	nt	nt	nt	nt	i
SMILES	PI5P4Ka inh	D3 ag	PI4K2A block	D3 antag	LDHA block
COc1ccc(CNC(=O)c2cc(-c3ccccc3OC)on2)cc1	nt	i	i	-63	i
Cc1ccc(C(C)C)c(OCC(O)CN2CCc3ccccc3C2)c1 (configuration not stated)	i	i	i	?	i
Cc1ccc(OCCCCN2CCCCC2)c(C)c1	i	i	i	i	i
Cn1ccc(-c2ccccc2)n1	i	i	i	i	i
CCOC(=O)C1CCN(C/C=C/c2ccccc2[N+](=O)[O-])CC1	i	i	i	-56	i
ClC(=C\c1ccccc1)/C=N/N1CCN(Cc2cccc3ccccc23)CC1	nt	nt	nt	nt	i
Cc1ccccc1OCCCCCNCCO	nt	i	i	i	i
Cc1ccc(OCCCN2CCC(C(O)(c3ccccc3)c3ccccc3)CC2)cc1	i	i	i	i	i
COc1ccc2[nH]c3c(=O)n(Cc4ccc(C(=O)N5CCC(C(N)=O)CC5)cc4)c(=S)[nH]c3c2c1	-59	i	i	i	i
Nc1nonc1-c1nc2ccccc2n1CC(=O)Nc1ccccc1C(=O)O	nt	i	i	nt	i
CCN(CC)CCN(Cc1cc2cc(C)c(C)cc2[nH]c1=O)C(=S)NCc1ccco1	i	i	i	-72	i
COc1ccccc1-c1cc(C(=O)NCc2ccccc2)no1	nt	i	i	-52	i
COc1cccc(CN2CCN(C3CCN(c4cccc(C)c4C)CC3)CC2CCO)c1 (configuration not stated)	i	i	i	i	i
CCOCCCNc1oc(-c2ccc(S(=O)(=O)N3CCC(C)CC3)cc2)nc1C#N	nt	nt	nt	nt	i
COc1ccc2cc(C(=O)N3CCC(C(N)=O)CC3)[nH]c2c1	nt	nt	nt	nt	i
Oc1cccc2ccc(/C=C/c3cccs3)nc12	nt	i	i	-57.2	i
CC1CCN(C(=O)c2ccc(NC3=C(Cl)C(=O)N(Cc4ccccc4)C3=O)cc2)CC1	i	i	i	-53.0	i
O=C1N(Cc2ccccc2)CC2(Br)COCOC12O (configuration not stated)	-62.2	i	i	?	i
O=C(O)CNC(=O)c1ccc(NS(=O)(=O)c2cccc(Cl)c2)cc1	nt	nt	nt	nt	i
O=C(Nc1ccc(Cl)c(Cl)c1)c1ccc(Cl)c(Cl)c1	i	i	i	i	i
Cc1nn2c(N3CCN(C)CC3)c3c(nc2c1-c1ccccc1)CCCC3	i	i	i	-50	i
CC(C(=O)NC(C)(C)C)N(C(=O)CS(=O)CC(=O)Nc1ccc(F)cc1)C1CCCC1 (configuration not stated)	i	36.8	i	i	i
O=C(CSC1=Nc2ccccc2C2=NC(c3ccccc3)C(=O)N12)NC1CCCCC1 (configuration not stated)	nt	i	i	i	i
CO[C@H]([C@H](C)/C=C/N(C)C=O)[C@@H](C)C(=O)CC[C@H](C)[C@H](O)[C@H](C)[C@H]1OC(=O)/C=C/C(C)=C/C[C@H](O)C[C@@H]2C=CC[C@@H](C[C@H](OC)[C@@H](C)[C@@H](OC)C[C@@H](OC)[C@@H]1C)O2	nt	nt	i	nt	nt
O=C(NCc1ccco1)c1cc2c(s1)CSC2	nt	i	i	i	i
SMILES	PI5P4Ka inh	D3 ag	PI4K2A block	D3 antag	LDHA block
CN(Cc1nc(-c2ccc(OC(F)(F)F)cc2)no1)S(=O)(=O)c1ccc(F)cc1	nt	nt	nt	nt	i
c1ccc(N=Nc2ccc(C3=NCCO3)cc2)cc1	i	i	-51	i	i
O=C(Nc1ccc(Oc2ccc(NC(=O)c3ccco3)c(NC(=O)c3ccco3)c2)cc1)c1ccco1	nt	i	i	-93	i
O=C(O)c1ccc(C2C(c3ccccc3)=C(O)C(=O)N2c2ccc(Cl)cc2)cc1 (configuration not stated)	nt	nt	nt	nt	i
Cc1cc(C)nc(SCCCNCc2ccccc2)n1	i	i	i	-67	i
Nc1cc(N)cc(-c2nc3ccccc3[nH]2)c1	-63.5	i	i	i	i
COc1ccc(-c2noc3c2-c2nc(-c4ccc(Cl)cc4)sc2CC3)cc1	i	i	i	i	i
Cc1ccc(C(=O)Sc2cccccc2=O)cc1	i	i	i	-94.1	i
Clc1cccc(N/N=C/c2ccc(Br)cc2)n1	nt	nt	nt	nt	i
CCc1ccc(OCC(O)CN2CCN(c3ccccc3)CC2)cc1 (configuration not stated)	i	41.1!	i	-56.8!	i
O=C(NC1CCN(C(=O)C2CC2)CC1)c1cc2cc(F)ccc2[nH]1	nt	nt	nt	nt	i
CSc1nsc2nc(=O)c(/C=C3\C(C)=Nc4ccc(C)cc43)c(N)n12	-68	i	i	i	i
Oc1ccc(NCc2ccccc2OCc2ccc(Cl)cc2)cc1	nt	i	-53	nt	i
